Measured values from PubChem BioAssay AID2685 (National Center for Advancing Translational Sciences (NCATS), 2010).
The campaign covered roughly 320,000 compounds. About 2,100 (0.66%) were called active. Roughly 53% stayed inconclusive and do not appear here. Calls follow the shape of the dose curve; as a rule, active = well fitted inhibition curve with a large enough effect in the signal ratio, with a control signal flat (not every such curve was filed as active); inconclusive = small, poorly fitted or top-dose-only effect, or effect the other way, or a change in a side signal; inactive = flat fitted curve, though single readings scatter; the % refers to the signal ratio. What follows is part of a selection rich in actives, with near analogues and random picks from the rest.

Experiment: qHTS Assay for Lipid Storage Modulators in Drosophila S3 Cells;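 as to cell number change: cells counted by Cell Tracker Red CMTPX staining in the red channel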; as to lipid storage change, negative = inhibition: % is scaled to controls: 0 for no effect and ±100 for the full control effect
Conditions: BODIPY lipid droplet fluorescence, 18-24 h, cells fed with added oleic acid; cell number change: measured here: cell count max response; series mostly up to 46.1 µM
In short: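 Drosophila S3 cells got compounds at several concentrations plus oleic acid (400 uM solution). Laser-scanning cytometry with 488 nm excitation read lipid droplets at 500-530 nm and cells at 575-640 nm. Percent activity was relative to 20 uM Triacsin C.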
Potency is read from the fitted curve at half-maximal effect.

Row | Compound | Potency | cell number change [%] | lipid storage change, negative = inhibition
1 | CC(C)(Cc1nc2ccccc2[nH]1)C(=O)O | 23.1 µM (active) | -19.5 | 
2 | CCCCCn1c(=O)[nH]c2cc(C(=O)N3CCN(c4ccccc4F)CC3)ccc2c1=O | inactive | 0.806 | 
3 | CC(=Nc1ccc(Br)cc1)c1sc2ccccc2c1O | inactive |  | 
4 | COc1cc(C(=O)NCCOc2ccccc2)cc(OC)c1OC | inactive | -10.6 | 
5 | O=C(OCC(=O)N1CCOCC1)c1c(Cl)ccc(Cl)c1Cl | inactive |  | 
6 | CC(=O)c1ccc(S(=O)(=O)NC2CCSc3ccccc32)cc1 (stereo not given) | inactive | 11.1 | 
7 | O=C(NCc1ccccc1)C1CCCN1C(=O)Nc1ccccc1[N+](=O)[O-] (stereo not given) | 0.731 µM (active) | 14.7 | 
8 | O=C(Cn1cnc2ccccc2c1=O)NCCC(=O)Nc1ccc(F)cc1 | inactive | 20.1 | 
9 | O=C(NCc1cccnc1)C1CCCN(Cc2cnn(-c3ccccc3)c2-n2cccc2)C1 (stereo not given) | inactive | -3.38 | 
10 | CCOc1ccc(-n2ccc(=O)c(C(=O)Nc3ccc(S(=O)(=O)Nc4nccs4)cc3)n2)cc1 | inactive | -6.87 | 
11 | CCCCOc1cccc(C(=O)O)c1 | inactive | -9.86 | 
12 | O=C(C1CCN(S(=O)(=O)c2ccccc2F)CC1)N1CCN(Cc2ccc3c(c2)OCO3)CC1 | inactive | -10.8 | 
13 | Cc1ccc(NC(=O)N(CCC(=O)O)Cc2ccccc2)cc1 | inactive |  | 
14 | Cc1cccc(N2CCN(C(=O)C(NS(=O)(=O)c3cccs3)c3ccccc3)CC2)c1C (stereo not given) | inactive | -2.06 | 
15 | O=[N+]([O-])c1cccc(S(=O)(=O)NCCc2ccccc2)c1 | inactive | -15.1 | 
16 | Cc1cc(C)cc(C(=O)OCC(=O)N2CCCCCC2)c1 | inactive | -14.4 | 
17 | O=C(c1cccnc1)N1CCN(S(=O)(=O)c2ccc(Cl)cc2)CC1 | inactive | -4.89 | 
18 | O=c1[nH]c2ccc(S(=O)(=O)N3CCCCC3)cc2o1 | inactive | 2.33 | 
19 | COc1ccc(NC2CCCN(C(=O)CN3C(=O)c4ccccc4C3=O)C2)cc1OC (stereo not given) | 18.4 µM (active) | -13.7 | 
20 | CCc1ccc(NC(=O)c2ccc(NC(=O)C3CCCO3)cc2)cc1 (stereo not given) | inactive | 8.55 | 
21 | Cc1ccc(S(=O)(=O)N(CC(=O)N2CCC(C)CC2)c2cccc(C)c2)cc1 | inactive |  | 
22 | CCc1ccc(N(CC(=O)NC(C)(C)C)C(=O)CCC(=O)Nc2ccccn2)cc1 | inactive | 19.3 | 
23 | O=C(COc1ccc2c(c1)oc(=O)c1ccccc12)NCCCN1CCOCC1 | inactive | 13.8 | 
24 | COc1cc(NC2CCCCC2O)c2nc(-c3ccc(Cl)cc3)ccc2c1 (stereo not given) | 14.6 µM (active) | -29.8 | 

Row | Compound | Potency | cell number change [%] | lipid storage change, negative = inhibition
25 | Cc1ccc(S(=O)(=O)CCC(=O)Nc2nc(-c3cccnc3)cs2)cc1 | 13 µM (active) | -24.9 | 
26 | O=C(CN(Cc1ccc(F)cc1)C(=O)c1csnn1)NC1CCCC1 | inactive | 10.5 | 
27 | Cc1c(C(=O)OCC(=O)NCc2ccco2)oc2ccccc12 | inactive | -15.4 | 
28 | C/C(CC(=O)Nc1ccc2c(c1)OCCO2)=N\NC(=O)c1ccccc1F | inactive | 8.06 | 
29 | Cc1nc(-c2ccc(S(=O)(=O)Nc3cc(S(=O)(=O)N(C)C)ccc3C)s2)cs1 | inactive | 1.19 | 
30 | CC1CCN(C(=O)c2ccccc2NS(=O)(=O)c2ccccc2)CC1 | inactive | 7.63 | 
31 | CC(=O)Nc1ccc(C(=O)NC(CC(=O)O)c2ccc(Cl)cc2)cc1 (stereo not given) | 20.6 µM (active) | -19.4 | 
32 | CCCCN1C(=O)C2NN=C(C(=O)OC)C2C1=O (stereo not given) | inactive | 1.06 | 
33 | O=C1CC(C(=O)Nc2cc(Cl)ccc2Cl)n2ncnc2N1 (stereo not given) |  | -2.1 | 6.51% [at 9.22 µM] (inactive)
34 | O=C(CN1C(=O)NC2(CCCC2)C1=O)Nc1ccccc1F | inactive | -18 | 
35 | Cc1cc(=O)[nH]c(SCC(=O)c2ccc3c(c2)NC(=O)CO3)n1 | inactive | 4.71 | 
36 | O=C(Nc1nncs1)c1ccc2c(c1)OCO2 | 4.61 µM (active) | 11.7 | 
37 | O=C(CN1C(=O)NC2(CCc3ccccc32)C1=O)c1ccccc1 (stereo not given) | inactive | 29.9 | 
38 | O=C1c2ccccc2C(=O)c2c(NCCCN(CCO)CCO)cccc21 |  | 7.53 | 13.2% [at 9.22 µM] (inactive)
39 | CCCCn1c(-c2cccc(C)c2)nc2cc3[nH]c(=O)c(C(C)C)nc3cc21 | inactive | -25.6 | 
40 | O=C(CN1C(=O)NC(Cc2ccccc2)C1=O)Nc1ccccc1 (stereo not given) | inactive |  | 
41 | O=C(Nc1ccc(F)cc1)c1cccc(N2C(=O)C3C4C=CC(C4)C3C2=O)c1 (stereo not given) | inactive | -17.9 | 
42 | O=C(CN(Cc1ccc(F)cc1)S(=O)(=O)c1ccccc1)N1CCCCC1 | inactive | -14.4 | 
43 | O=C(NCCO)C(=O)Nc1cc2c3c(c1)CCN3C(=O)CC2 | inactive | -29 | 
44 | CC1(C)Cc2c(c(=S)nc(-c3ccccc3)n2CCO)CO1 | 0.259 µM (active) | -12.1 | 
45 | O=C(O)CCC(=O)Nc1nnc(C(F)(F)F)s1 | 29.1 µM (active) | -2.24 | 
46 | COCCNC(=O)Cn1c(=O)n(CCCC(=O)NCc2ccc3c(c2)OCO3)c(=O)c2sccc21 | inactive | 7.14 | 
47 | Nc1nonc1-n1nnc(C(=O)N/N=C/c2ccccc2Br)c1CN1CCCC1 | inactive | -1.9 | 
48 | O=C(CN1C(=O)S/C(=C\c2ccccc2)C1=O)NC1CCS(=O)(=O)C1 (stereo not given) | 20.6 µM (active) |  | 

Row | Compound | Potency | cell number change [%] | lipid storage change, negative = inhibition
49 | C[C@H](NC(=O)[C@H]1N2C(=O)c3ccccc3C2SC1(C)C)C(=O)N1CCCCC1 (stereo not given in full) | 23.1 µM (active) | -4.2 | 
50 | COc1ccccc1NNC(=O)c1cc(C(C)(C)C)nn1Cc1ccccc1 | inactive | 13.3 | 
51 | O=S(=O)(c1ccc(Br)cc1)c1nc(-c2ccccc2)oc1NCCN1CCOCC1 | inactive | 2.89 | 
52 | CC(NC(=O)C1CCCN1S(=O)(=O)c1ccccc1)c1ccccc1 (stereo not given) | inactive | 4.49 | 
53 | CC(NC(=O)C1CCCN(C(=O)N(C)C)C1)c1ccccc1 (stereo not given) | 25.9 µM (active) | 2.04 | 
54 | Nc1nonc1-n1nnc(C(=O)N/N=C/c2ccoc2)c1-c1ccccc1 | inactive | 11.3 | 
55 | Cn1c2c(c3ccccc31)CC/C2=N\O | inactive | 17 | 
56 | Cc1ncoc1C(=O)NCc1ccccc1Cl | inactive | -13.1 | 
57 | O=C(c1cccnc1Cl)N(Cc1ccccc1)Cc1ccccc1 | inactive | 4.31 | 
58 | CNC(=O)NC(=O)COc1ccc2oc3c(c2c1)CCCC3 | 0.58 µM (active) | 18.9 | 
59 | CCCCSc1nc(O)c(C2OC(=O)c3c2ccc(OC)c3OC)c(=O)n1-c1ccccc1 (stereo not given) | inactive | 0.549 | 
60 | COc1cccc(C2CC(C(F)(F)F)n3ncc(C(=O)O)c3N2)c1 (stereo not given) | inactive | -3.05 | 
61 | CCCCSCCCNC(=S)Nc1ccccc1C | inactive | -6.21 | 
62 | O=C1CCC(C(=O)NCc2ccccc2)N1 (stereo not given) | inactive | 7.41 | 
63 | CCCCCCSc1ccc([C@@H]2[C@H]3C(=O)N(C)C(=O)[C@H]3[C@]3(C(=O)OC)CCCCN23)cc1 | 20.6 µM (active) |  | 
64 | COc1ccc2oc(C(=O)OC(C)C(=O)Nc3ccc(N4CCOCC4)cc3)c(C)c2c1 (stereo not given) | 7.31 µM (active) | -30.5 | 
65 | CCc1ccc(C(=O)Nc2ccc3c(c2)n(C)c(=O)n3C)cc1 | inactive | -19.7 | 
66 | Cc1cc(C)nc(SCC(=O)Nn2cnnc2)n1 | inactive | -0.845 | 
67 | Cc1ccc(C2CC(C(F)F)n3ncc(C(=O)Nc4c(C)nn(Cc5c(F)cccc5Cl)c4C)c3N2)cc1 (stereo not given) | inactive | 11 | 
68 | O=C(COC(=O)c1cc(-c2ccccc2)nc2ccccc12)Nc1ccc2c(c1)OCO2 | inactive | 2.4 | 
69 | CCC(=O)NC(C)c1cc(Cl)c2ccccc2c1O (stereo not given) | inactive | -12.2 | 
70 | CCc1ccc(N2CC(C(=O)NC3CCCCC3C)CC2=O)cc1 (stereo not given) | inactive | -4.76 | 
71 | CCCNS(=O)(=O)c1cccc(C(=O)OCc2cc(=O)oc3cc(OC)ccc23)c1 | 0.326 µM (active) | 20.2 | 
72 | Cc1ccc(-c2csc3ncnc(N4CCN(c5ccccc5O)CC4)c23)cc1 | inactive | 7.78 | 

Row | Compound | Potency | cell number change [%] | lipid storage change, negative = inhibition
73 | O=S(=O)(Nc1ccc(F)cc1)c1ccc(NS(=O)(=O)c2cccs2)cc1 | 3.66 µM (active) | 5.22 | 
74 | CCOc1ccc(/C=N/NC(=O)c2cc3ccccc3cc2OC)cc1 | inactive |  | 
75 | O=C(CCCOc1ccc(Cl)cc1Cl)NCCc1nnc2ccccn12 | inactive | 33.2 | 
76 | CCN1CCCC(OC(=O)Nc2ccccc2)C1 (stereo not given) | inactive | -14.2 | 
77 | COc1ccc(/C=N/NC(=O)c2nc(-c3ccccc3)cc(-c3ccccc3)n2)cc1 | inactive | -21.2 | 
78 | CC1(C)CSC(=NCCc2ccccc2)N1C(=O)c1ccc(C#N)cc1 | 1.3 µM (active) | -0.734 | 
79 | O=C(Nc1ccc(F)cc1)c1cc(Cl)sc1Cl | inactive | -1.56 | 
80 | O=S(=O)(CCc1nc2ccccc2s1)c1ccc(Cl)cc1 | inactive | 17.6 | 
81 | Cc1cc(C)c(O)c(NC(=S)NC(=O)Cc2ccccc2)c1 | inactive | -14.2 | 
82 | CC(C(=O)Nc1ccc2c(c1)OCCO2)N(C)Cc1c(F)cccc1Cl (stereo not given) | inactive |  | 
83 | COC(=O)Nc1ccc(Cn2cc(C(F)(F)F)ccc2=O)cc1 | inactive | 17.3 | 
84 | CCN(CCNC(=O)C1CCN(S(=O)(=O)c2c(C)noc2C)CC1)c1ccccc1 | inactive | 0.289 | 
85 | O=C(O)c1ccc2nc(-c3ccccc3)c(-c3ccccc3)nc2c1 | inactive | -2.52 | 
86 | CC(C)(C)C1CCC2(CC1)SCC(=O)N2c1ccccc1 (stereo not given) | inactive | -2.85 | 
87 | CCCN(C(=O)COC(=O)CCOc1ccccc1)c1c(N)n(Cc2ccccc2)c(=O)[nH]c1=O | 14.6 µM (active) | -10.8 | 
88 | Cc1nn(CCC(=O)N2CCN(S(=O)(=O)c3ccccc3)CC2)c(C)c1C | inactive | 24.4 | 
89 | C/C(=N/Nc1ccc([N+](=O)[O-])cc1)c1c[nH]c2ccccc12 | 4.11 µM (active) | -24.9 | 
90 | CC(C)(C)c1ccc(C(=O)N/N=C2\C3CN4CCN(C3)CC2(c2ccccc2)C4)cc1 | inactive | 8.22 | 
91 | CC1Sc2ccc(S(=O)(=O)NCCc3ccc(Cl)cc3)cc2NC1=O (stereo not given) | inactive |  | 
92 | O=C(COC(=O)c1ccc[nH]c1=O)NC1CCCc2ccccc21 (stereo not given) | inactive | 6.05 | 
93 | O=C(CCNC(=O)Cn1ccc2ccccc2c1=O)NCc1ccccn1 | inactive | 1.28 | 
94 | CN(C)c1cccc(C(=O)Nc2nc3ccccc3[nH]2)c1 | 14.6 µM (active) | -3.6 | 
95 | CSc1nc(SCC(=O)NC(c2ccccc2)c2ccccc2)c2c3c(sc2n1)CN(C)CC3 | inactive | 7.96 | 
